Bioassay records from PubChem BioAssay.
CYP2C19 inhib: blocks human cytochrome P450 2C19. 21% of 96,000 active. CYP2C19 Supersomes, luciferin-H EGE luminescence, 30 min. AID 778. inhibition, % at 5 µM;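 active = CYP2C19 inhibition above a set limit at 5 µM in the primary screen, cut at about 50% in these data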;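 note: plate controls were negative control wells for no effect and 2.5 mM tranylcypromine positive control for full effect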
Target sequence (P33261 whole entry, looked up): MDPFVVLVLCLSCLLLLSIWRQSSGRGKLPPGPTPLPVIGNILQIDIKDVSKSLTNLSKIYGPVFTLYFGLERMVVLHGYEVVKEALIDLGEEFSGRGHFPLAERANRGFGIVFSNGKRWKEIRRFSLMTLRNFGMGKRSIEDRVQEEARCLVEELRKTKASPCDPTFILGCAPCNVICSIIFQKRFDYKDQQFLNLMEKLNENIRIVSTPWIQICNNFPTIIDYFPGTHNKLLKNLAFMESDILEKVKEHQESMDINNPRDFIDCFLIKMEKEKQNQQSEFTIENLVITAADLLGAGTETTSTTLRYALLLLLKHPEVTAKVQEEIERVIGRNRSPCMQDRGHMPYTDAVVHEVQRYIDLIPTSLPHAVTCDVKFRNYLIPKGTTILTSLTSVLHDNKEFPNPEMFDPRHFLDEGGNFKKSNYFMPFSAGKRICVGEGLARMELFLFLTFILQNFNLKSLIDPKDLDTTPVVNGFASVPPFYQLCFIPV
CYP2C19 activ: increases human CYP2C19 enzyme activity; 96,000 tested, under 10 active; recombinant CYP2C19, luciferin-H EGE luminescence; hits give high values; 0 = fully inhibited enzyme, 1 = untreated enzyme; P33261; activation factor at 5 µM;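 active = activation factor of at least 2 at 5 µM in the primary screen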;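 note: 0 = wells with 2.5 mM tranylcypromine and 1 = vehicle-only wells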
CYP2C9 activ: CYP2C9 (human) activation; recombinant CYP2C9, luciferin-H conversion, luminescence; hits give high values; factor 1 = untreated enzyme, 0 = blocked; P11712; activation factor at 5 µM; 1.4% of 96,000 active; AID 1024;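 active = activation factor of 2 or more for CYP2C9 at a 5 µM dose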;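 note: 0 = sulfaphenazole-blocked wells and 1 = vehicle-only wells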
CYP2C9 inhib: human CYP2C9 inhibition; inhibition, % at 5 µM; 20% of 96,000 active; CYP2C9 Supersomes, luciferin-H conversion, luminescence;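 active = blocking of liver enzyme CYP2C9 beyond about 50% at 5 µM, limit read from the data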
Cav32 inh: inhibitors of human Cav3.2 T-type calcium channel; B-score at 10 µM; AID 449739; O95180; Cav3.2-expressing cells, Fluo-4 calcium fluorescence FDSS; hits give low values; 4% of 100,000 active;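 active = single-dose well whose peak fluorescence ratio is a statistical outlier from its plate by either plate-standardised score or position-corrected B-score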
Active calls of the source: *. Sampled rows, rich in hits. Any-hit rate of the full collection: about 27%.

How did O=C(O)CCCNS(=O)(=O)c1ccc(NCc2ccccc2)c(C(=O)O)c1 do in these assays?
CYP2C19 inhib: -19; CYP2C19 activ: 1.2; CYP2C9 activ: 1.1; CYP2C9 inhib: -7; Cav32 inh: -0.29

What do the screens show for `COC(=O)c1ccc(CS(=O)(=O)c2ccccc2C)o1`?
Cav32 inh: 0.35

How did COc1c(C)cc(S(=O)(=O)N2CCCC2)c(C)c1C do in these assays?
CYP2C19 inhib: 96*; CYP2C19 activ: 0; CYP2C9 activ: 1.6; CYP2C9 inhib: -64; Cav32 inh: -1.6

Results for C=CCc1cccc2cc(C(=O)O)c(=O)oc12 ?
CYP2C19 inhib: -3; CYP2C19 activ: 1; CYP2C9 activ: 1.1; CYP2C9 inhib: -8; Cav32 inh: -0.069

How did CCOC(=O)c1c(NC(=O)CNCCO)sc(C)c1C do in these assays?
CYP2C19 inhib: 33; CYP2C19 activ: 0.7; CYP2C9 activ: 0.3; CYP2C9 inhib: 65*; Cav32 inh: 0.67

How did Cc1cc(Br)ccc1NC(=O)CNC(=O)CN1C(=O)NC2(CCCCCC2)C1=O do in these assays?
CYP2C19 inhib: -7; CYP2C19 activ: 1.1; CYP2C9 activ: 1.1; CYP2C9 inhib: -10; Cav32 inh: -0.26

Results for Cc1nc(-c2ccccc2)sc1C1(C)CC(c2c(Cl)cccc2Cl)=NO1 (configuration not stated) ?
Cav32 inh: -0.51

How did CCC(c1nnnn1Cc1ccco1)N(Cc1cc2cc(C)cc(C)c2[nH]c1=O)CC1CCCO1 (configuration not stated) do in these assays?
CYP2C19 inhib: 74*; CYP2C19 activ: 0.3; CYP2C9 activ: 0.2; CYP2C9 inhib: 79*; Cav32 inh: -3.1

What do the screens show for `COc1cc(C)c(Cl)cc1S(=O)(=O)N(C)C`?
CYP2C19 inhib: 22; CYP2C19 activ: 0.8; CYP2C9 activ: 1.7; CYP2C9 inhib: -68; Cav32 inh: 0.26

Results for Cc1noc(C)c1COc1ccc(C(=O)OC(C)C(=O)Nc2ccc(N3CCOCC3)cc2)cc1 (configuration not stated) ?
CYP2C19 inhib: 9; CYP2C19 activ: 0.9; CYP2C9 activ: 0.8; CYP2C9 inhib: 19; Cav32 inh: 1.1

Results for O=C(Nc1nnc(C2CC2)s1)c1cccc(S(=O)(=O)N2CCc3ccccc32)c1 ?
CYP2C19 inhib: 23; CYP2C19 activ: 0.8; CYP2C9 activ: 0.6; CYP2C9 inhib: 37; Cav32 inh: 0.18

What do the screens show for `CCOc1ccc(C(CCc2ccccc2)NC(=O)c2ccccc2OC)cc1OCC` (configuration not stated)?
CYP2C19 inhib: 64*; CYP2C19 activ: 0.4; CYP2C9 activ: 0.2; CYP2C9 inhib: 85*; Cav32 inh: -1.5

How did Brc1cccc(OCCOCCn2ccnc2)c1 do in these assays?
CYP2C19 inhib: 100*; CYP2C19 activ: 0; CYP2C9 activ: 0; CYP2C9 inhib: 99*; Cav32 inh: 1.3

How did CCc1nc2ccccc2c(=O)n1NC(=O)c1c(O)c2cccc3c2n(c1=O)CCC3 do in these assays?
CYP2C19 inhib: -2; CYP2C19 activ: 1; CYP2C9 activ: 0.7; CYP2C9 inhib: 26; Cav32 inh: -6.1*

What do the screens show for `CCC(C)NC(=O)Cc1cn(C)c2ccccc12` (configuration not stated)?
CYP2C19 inhib: 60*; CYP2C19 activ: 0.4; CYP2C9 activ: 1.2; CYP2C9 inhib: -19; Cav32 inh: 1.1

Results for CCCC(=O)Nc1ccc(C(=O)Nc2cc(C(F)(F)F)ccc2Cl)cc1 ?
CYP2C19 inhib: 10; CYP2C19 activ: 0.9; CYP2C9 activ: 1.5; CYP2C9 inhib: -48; Cav32 inh: 0.24

What do the screens show for `COc1cccc(C(=O)Nc2cccc(OCC(=O)O)c2)c1`?
CYP2C19 inhib: 70*; CYP2C19 activ: 0.3; CYP2C9 activ: 0.6; CYP2C9 inhib: 36; Cav32 inh: 0.94

How did Cn1c(NCc2ccco2)nc2c1c(=O)n(Cc1ccc(Cl)c(Cl)c1)c(=O)n2C do in these assays?
CYP2C19 inhib: 60*; CYP2C19 activ: 0.4; CYP2C9 activ: 0.3; CYP2C9 inhib: 69*

Results for CCOc1ccc(C(=O)Nc2ccc(Cl)cn2)cc1Cl ?
CYP2C19 inhib: 16; CYP2C19 activ: 0.8; CYP2C9 activ: 1; CYP2C9 inhib: 2; Cav32 inh: -2.6

Results for CS(=O)(=O)N1CCN(C(=O)C2c3ccccc3Oc3ccccc32)CC1 ?
CYP2C19 inhib: 97*; CYP2C19 activ: 0; CYP2C9 activ: 0.5; CYP2C9 inhib: 50*; Cav32 inh: 0.19

What do the screens show for `O=C(O)C1C2CCC(C2)C1C(=O)Nc1nc2ccccc2s1` (configuration not stated)?
CYP2C19 inhib: 3; CYP2C19 activ: 1; CYP2C9 activ: 0.9; CYP2C9 inhib: 13; Cav32 inh: 0.28

What do the screens show for `CN1CCN(CC(C)(C)NS(=O)(=O)c2ccc(Cl)cc2)CC1`?
CYP2C19 inhib: 95*; CYP2C19 activ: 0.1; CYP2C9 activ: 1; CYP2C9 inhib: 1; Cav32 inh: 1.3

Results for CCOC(=O)c1ccc(NC(=O)CC2C(=O)N(c3ccc(F)cc3)C(=O)N2CCC(C)C)cc1 (configuration not stated) ?
CYP2C19 inhib: 54*; CYP2C19 activ: 0.5; CYP2C9 activ: 0.6; CYP2C9 inhib: 43; Cav32 inh: -4.5*

What do the screens show for `CCOC(=O)N1CCN(c2nc(-c3ccc(OC)cc3)no2)CC1`?
CYP2C19 inhib: 23; CYP2C19 activ: 0.8; CYP2C9 activ: 0.8; CYP2C9 inhib: 22; Cav32 inh: 0.14

Results for COc1cc(-c2nnc3sc(-c4ccco4)nn23)cc(OC)c1OC ?
CYP2C19 inhib: 36; CYP2C19 activ: 0.6; CYP2C9 activ: 0.4; CYP2C9 inhib: 65*; Cav32 inh: -1.7

How did Cc1onc(-c2ccccc2Cl)c1C(=O)Nc1sc2c(c1C#N)CCC2 do in these assays?
CYP2C19 inhib: 98*; CYP2C19 activ: 0; CYP2C9 activ: 0; CYP2C9 inhib: 100*; Cav32 inh: -5.4*

Results for COc1cc(C(=O)Nc2ccc(S(=O)(=O)Nc3cc(C)on3)cc2)cc(OC)c1OC ?
CYP2C19 inhib: -13; CYP2C19 activ: 1.1; CYP2C9 activ: 1.1; CYP2C9 inhib: -8; Cav32 inh: -0.033

How did CC1=CCC(C(=O)O)(C(=O)N/N=C/c2cccs2)C(c2ccc([N+](=O)[O-])cc2)C1 (configuration not stated) do in these assays?
CYP2C19 inhib: 2; CYP2C19 activ: 1; CYP2C9 activ: 0.8; CYP2C9 inhib: 20; Cav32 inh: 0.76

What do the screens show for `O=C(c1cc2cc(Cl)ccc2oc1=O)N1CCCC1`?
Cav32 inh: 0.9

How did CC1(C)C=Cc2cc(-c3coc4cc(O)cc(O)c4c3=O)cc(O)c2O1 do in these assays?
Cav32 inh: 0.82

How did COc1ccccc1S(=O)Cc1ccc(C(=O)NCc2ccccc2Cl)o1 (configuration not stated) do in these assays?
CYP2C19 inhib: 36; CYP2C19 activ: 0.6; CYP2C9 activ: 0.7; CYP2C9 inhib: 26; Cav32 inh: 0.96

What do the screens show for `COc1ccc(N=Cc2ccc[nH]2)cc1`?
CYP2C19 inhib: -3; CYP2C19 activ: 1; CYP2C9 activ: 1.1; CYP2C9 inhib: -7; Cav32 inh: 0.17

Results for CCOC(=O)C1(C)/C(=N/Nc2ccc(Cl)cc2)C(=O)C(=O)N1c1ccccc1 (configuration not stated) ?
CYP2C19 inhib: -18; CYP2C19 activ: 1.2; CYP2C9 activ: 1; CYP2C9 inhib: -2; Cav32 inh: -3.3
